# Test results reported in the supplement of paper PMC6555819.
# Tests used:
# Experiment in all cases: PBM binding z-score (relative to random genomic background probes); higher = stronger binding; sequences stand for … in GC…GCGATTGACAGCGTAGAATGAAGG
# [1] = system: FXR:RXRa (NR concentration 270 nM, RXRa partner concentration 90 nM)
# Outline: (§1)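 The probes on custom Agilent 4×180K protein-binding microarrays were double-stranded, with 34-nt variable regions bearing direct-repeat seeds, single-nucleotide variants, half-site ablations and random human genomic background sequences. Incubation lasted 1 h with ligand-free nuclear receptor dimers in PBS pH 7.4, 2% milk, 0.02% Triton X-100, 1 mM DTT, 0.2 mg/mL BSA and 0.4 mg/ml salmon testes DNA. Antibodies against each partner (one per run) detected bound dimers, and fluorescence scans were regression-normalized. Binding z-scores take the random background probes as reference.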
# [2] = system: LXRa:RXRa (NR concentration 270 nM, RXRa partner concentration 90 nM)
# Outline: as §1
# [3] = system: LXRa homodimer (NR concentration 270 nM)
# Outline: as §1
# [4] = system: LXRb:RXRa (NR concentration 270 nM, RXRa partner concentration 90 nM)
# Outline: as §1
# [5] = system: LXRb homodimer (NR concentration 270 nM)
# Outline: as §1
# [6] = system: PPARa:RXRa (NR concentration 270 nM, RXRa partner concentration 90 nM)
# Outline: as §1
# [7] = system: PPARg:RXRa (NR concentration 180 nM, RXRa partner concentration 90 nM)
# Outline: as §1
# [8] = system: PPARg:RXRa 270nM:90nM, anti-RXR (NR concentration 270 nM, RXRa partner concentration 90 nM)
# Outline: as §1
# [9] = system: PPARg:RXRa 30nM:10nM, anti-RXR (NR concentration 30 nM, RXRa partner concentration 10 nM)
# Outline: as §1
# [10] = system: PPARg:RXRa 90nM:30nM, anti-RXR (NR concentration 90 nM, RXRa partner concentration 30 nM)
# Outline: as §1
# [11] = system: PPARg:RXRa DBDmut IVT, anti-RXR (DBD mutation: RXRa K156A/R161A, NR concentration 270 nM, RXRa partner concentration 90 nM)
# Outline: as §1
# [12] = system: PPARg:RXRa IVT, anti-PPARg (NR concentration 270 nM, RXRa partner concentration 90 nM)
# Outline: as §1
# [13] = system: PPARg DBDmut:RXRa IVT, anti-PPARg (DBD mutation: PPARg1 K132A/R137A, NR concentration 270 nM, RXRa partner concentration 90 nM)
# Outline: as §1
# [14] = system: PPARg DBDmut IVT, anti-PPARg (DBD mutation: PPARg1 K132A/R137A, NR concentration 270 nM)
# Outline: as §1
# [15] = system: PPARg homodimer (NR concentration 180 nM)
# Outline: as §1
# [16] = system: PXR:RXRa (NR concentration 270 nM, RXRa partner concentration 90 nM)
# Outline: as §1
# [17] = system: PXR homodimer (NR concentration 270 nM)
# Outline: as §1
# [18] = system: RARa:RXR (NR concentration 270 nM, RXRa partner concentration 90 nM)
# Outline: as §1
# [19] = system: RARa homodimer (NR concentration 270 nM)
# Outline: as §1
# [20] = system: RARb:RXRa (NR concentration 270 nM, RXRa partner concentration 90 nM)
# Outline: as §1
Sequence,PBM binding z-score [1],PBM binding z-score [2],PBM binding z-score [3],PBM binding z-score [4],PBM binding z-score [5],PBM binding z-score [6],PBM binding z-score [7],PBM binding z-score [8],PBM binding z-score [9],PBM binding z-score [10],PBM binding z-score [11],PBM binding z-score [12],PBM binding z-score [13],PBM binding z-score [14],PBM binding z-score [15],PBM binding z-score [16],PBM binding z-score [17],PBM binding z-score [18],PBM binding z-score [19],PBM binding z-score [20]
TCATATAGGTAACACAGGTGAAAGTCGGCATCTA,1.43,1.43,0.437,1.22,0.437,2.4,2.36,3.3,4.15,3.83,4.65,4.09,0.968,1.6,1.38,1.15,0.735,1.5,1.19,1
GCTCGGAGGACATGGTCAGAGCTTTGTCCGTAGA,-0.823,-0.697,-0.873,-1.01,-1.56,-0.666,-0.763,-0.775,-1.35,-1.09,-0.304,-0.659,-2.23,-2.05,-2.26,-0.77,-0.911,-0.833,-1.56,0.679
TCTTGTAGATCAATAGAGGGTAAGAAAGTGCGCT,0.692,0.902,-0.251,0.517,0.175,0.606,-0.216,1.19,2.61,2.29,1.96,0.858,0.311,0.811,0.572,0.854,-0.0819,0.841,0.388,0.184
TGAATGGGGTTAAAGATCAGGGAACGTGGCGTCG,5.11,3.48,0.361,4.01,3.3,5.61,6.88,7.24,5.21,7.51,2.89,3.96,1.84,2.48,2.38,3.45,1.64,5,1.66,2.43
ATCGACAGGTCGAAGGTGAGTATACCCACCCGAA,0.612,0.709,-0.323,0.59,-0.341,2.27,2.57,2.71,1.04,2.75,-0.979,1.09,0.369,-0.333,0.63,0.914,-0.44,1.5,-0.439,1.64
ATGTCTAGGTAACAAGTTCAGTGAAAGAGAGGAC,0.658,0.774,0.395,0.727,0.845,1.28,1.06,1.07,0.33,1.12,2.05,2.17,1.24,0.999,0.836,1.69,1.68,0.876,0.818,1.56
TCTTGTAGATCAAGCAGGTTAGGAAAGCCTGAGT,-0.176,0.11,-0.571,-0.145,-0.701,0.251,-0.615,1,2.29,1.62,1.57,0.595,0.172,-0.0543,-0.235,-0.00169,0.0817,0.204,-0.0735,-0.0169
ATCTCTAGGTAAGACTCAATTCAGTGAAGAACGC,0.446,0.482,0.559,0.00858,0.847,0.0535,0.199,0.208,0.402,0.378,1.93,0.919,0.318,1.1,0.738,-0.0296,0.798,0.462,1.25,0.115
TCTTGTAGATGAACAGGAGGTTAAGAAAGATCGA,0.551,0.82,-0.0533,0.712,-0.35,0.923,0.119,1.32,2.89,2.02,1.53,0.277,0.804,0.789,0.0799,0.598,-0.154,0.883,0.212,0.279
GGAACGAGGGCATTCGAGTTGATAGAATGGCGAT,1.44,1.37,-0.262,0.195,-0.719,1.27,0.965,0.758,0.0506,0.303,2.73,1.93,-0.165,-0.814,-0.265,3.87,1.31,0.709,-0.629,1.69
GCGACTGGGGCATCAGCAGGCTACCATAACTTAA,-0.662,-0.723,-0.307,-0.378,-1.43,0.138,0.565,0.457,-1.02,-0.389,4.01,2.87,-0.343,-1.56,-0.243,-0.692,-0.801,-0.592,-1.13,0.346
ATCTCTAGGTAAGACTCAGTTCCGTGAAGAACGC,0.132,0.397,0.225,0.111,0.896,-0.155,-0.0539,0.0133,-0.0195,0.0962,1.81,0.672,-0.309,0.647,0.0237,0.093,0.39,-0.00835,0.872,-0.0314
TCCTGTAGATCAAAGGTTAAGAAAGCCGAAGCCT,1.59,2.18,-0.208,2.2,-0.193,4.17,7.57,7.55,8.09,8.13,1.82,3.04,-0.37,0.441,1.34,1.72,-0.679,2.85,-0.272,1.78
GCTAGCAGGCCATTTGGGTCTCTCAATGACGGGC,-0.43,-0.541,-0.417,-0.913,-1.24,-0.217,-0.0162,-0.509,-1.01,-0.9,0.644,0.258,-0.858,-1.65,-0.8,-0.469,-0.68,-0.418,-1.34,0.0129
AATACAGGGTCATCGTAGGCAAGAGTACGCACAG,7.68,6.03,2.1,4.59,1.4,5.83,7,6.27,3.31,4.97,2.91,4.3,1.57,1.49,4.01,4.55,0.721,5.8,1.82,4.46
CCTAGTTGGTCAGGAGGTCAGACACCGGATATGA,2.18,2.3,0.868,2.16,0.128,3.04,2.05,2.35,0.691,1.69,1.06,2.24,0.271,0.265,2.85,2.7,0.934,3.13,1.66,2.92
AAAACAGGGTCACTAGGCCAGAGTAGGTACGAAT,6.63,4.02,-0.0117,4,0.509,6.07,8.29,7.23,4.36,6.34,5.29,6.57,2.03,1.25,2.68,3.58,0.329,4.8,1.21,4.18
GCTAGCATGCCATTTGGGTCACTCAATGACGGGC,0.122,-0.0732,-0.46,0.0644,-0.628,1.05,0.819,0.752,-0.349,0.397,0.671,1.3,0.0302,-0.739,-0.305,0.247,-0.745,0.851,-0.41,1
GCTATTACTTGAAAGGGCAACCGAATGATTCTCG,0.128,0.738,0.277,0.831,0.248,1,0.583,0.184,0.177,0.0562,0.661,0.239,-0.509,0.326,0.811,0.499,-0.0796,0.627,0.826,2.17
GTTGCTAGGTCAACTGATGGTCAGCTAAAGCTCG,4.29,3.62,0.729,2.08,0.507,3.96,3.38,3.96,0.825,2.71,5.15,4.94,1.14,-0.255,1.33,1.47,-0.554,3.03,-0.133,4.26
GCAGACAGGTGAAACGCAGGTAACTCAAGGTGGC,-0.175,0.4,-0.42,-0.165,-1.28,0.892,0.604,-0.0904,-0.0664,-0.118,1.07,0.401,-0.233,-0.299,-0.279,-0.0534,-0.612,0.593,-0.358,0.608
CCGAGTAGGTTATGGGGCATACAGGCAACGGTGA,0.216,0.557,-0.0431,0.599,-0.226,2.3,3.69,4.52,2.65,4.38,2.66,3.61,0.382,0.114,1.1,-0.123,-0.0326,-0.237,0.493,0.987
GGAACGAGGGCAAAGTAGATAGCATCTGTCGACG,0.832,0.557,-0.498,0.289,-0.467,1.98,2.48,2.96,0.802,2.23,4.05,3.19,-0.596,-0.605,0.234,0.482,0.16,0.38,-0.526,2.15
AGAATGAGGTTATTAAAATCAGGGAATTGCGGTC,1.11,1.04,0.0738,1.21,0.192,2.3,1.02,1.43,0.509,0.902,3.19,2.38,0.973,0.541,0.649,1.13,0.34,1.44,0.843,1.25
CGGACTAGGTCATCCAGGACAGTGAATACATTGA,3.64,2.45,0.39,1.81,-0.227,4.22,6.64,5.63,3.03,4.87,7.5,7.58,1.52,0.792,1.9,1.59,0.944,1.89,0.179,3.49
TCTTGTAGAGCAAAGGTTAAGAAAGCCGAAGCCT,0.884,1.23,-0.186,1.4,-0.852,4.91,8.91,8.58,8.43,8.68,2.94,4.15,0.281,-0.0845,0.283,1.49,-0.688,2.16,-0.59,1.62
CCGCGGAGGACAGAAGGTCAGAGCTGTCCGCTTT,1.22,1.49,-0.1,0.955,-1.05,1.77,-0.261,0.596,-0.857,0.289,-0.00504,0.1,-1.81,-2.04,0.973,1.42,-0.53,2.3,-0.744,3.25
ACTATTAGTTGAGCCGAGGGCAACCGATAGGTTG,0.981,0.0811,-0.117,-0.118,0.161,0.302,0.401,-0.167,-0.144,-0.0304,-0.387,0.273,0.194,-0.123,-0.122,1.43,0.308,0.433,0.387,1.21
TCTAGTTGGTCAAAGGTCACACATTCGAAATGCG,6.04,5.54,3.96,5.35,1.75,6.86,11.5,9.09,10.8,10.5,3.49,6.33,1.17,1.94,4.05,5.8,1.55,6.86,2.63,5.06
